Where “and” joins values, the source holds several entries; their conditions need not be identical. Equal entries are not always repeated. Calls of active or inactive are those of the source.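 How the source made its calls, unless noted: active means compounds lowering colon cancer cell viability after pretreatment blocking the GSK3B kinase; inactive means the rest.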

A short description of assay [1]: stimulators of nuclear beta-catenin in C2C12, primary screen, imaging, WNT3A-conditioned medium, mouse C2C12, NPC library (AID 1117326; in the data active means nuclear beta-catenin stimulation mostly above about 4.2%, no sharp cut-off; inactive means mostly below about 10%). To be noted: stronger effect = higher value.
Assay [2] in a line: stimulators of insulin release from INS-1E, primary screen, cell-based, 5 mM glucose, NPC library (AID 1117329;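 active means compound raises insulin release from rat beta cells at 5 mM glucose, no numeric limit stated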). The settings on record: rat INS-1E insulin secretion, at 10 µM, stronger effect = higher value.
Assay [3] is described as follows: growth inhibition of GSK3B-pretreated HCT116 cells – cell-based, CellTiter-Glo, 0.2 to 20 µM (AID 1117336). To be noted: HCT116 viability after GSK3B inhibitor, at 20 µM, stronger effect = higher value.
Assay [4] is described as follows: inhibition of endothelial tube formation, primary screen, imaging, VEGF stimulated, CD31 staining, tube area, NPC library (AID 1117340;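 active means compound that reduces growth-factor-driven endothelial tube area in a mixed cell culture, no cutoff stated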). To be noted: VEGF-stimulated ADSC/ECFC co-culture, at 10 µM, stronger effect = higher value.
Assay [5] in a line: glucagon-like peptide 1 release enhancers, primary assay, NCI-H716 cell line, NPC library (AID 1117341;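 active means compound raises GLP1 secretion from the human gut endocrine cells, with no numeric limit stated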). To be noted: NCI-H716 cells, at 10 µM, stronger effect = higher value.
A short description of assay [6]: HCT116 colon cancer cell growth inhibition, primary screen, CellTiter-Glo luminescence, NPC library (AID 1117342;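 active means compounds that lower survival of HCT116 colon cancer cells in the luminescence readout, no numeric limit stated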). The settings on record: at 20 µM (top of the series). For orientation: In ATP-based viability assays light output follows the ATP content of the culture.
The nature of assay [7]: CellTiter-Glo luminescent readout of SW480 viability loss, NPC library primary (AID 1117343;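 active means compounds that lower viability of the colon cancer cells in the luminescence readout, with no numeric limit stated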). To be noted: CellTiter-Glo luminescence; at 20 µM (top of the series).
Assay [8] in a line: decreased DLD-1 cellular survival, CellTiter-Glo luminescent readout, NPC compound collection, primary HTS (AID 1117346;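 active means compounds that lower survival of DLD-1 colon cancer cells in the luminescence readout, no cutoff given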). The settings on record: DLD-1 viability, CellTiter-Glo luminescence; at 20 µM (top of the series).
Assay [9] deals with 6-phosphogluconate dehydrogenase, decarboxylating (Homo sapiens) (UniProt P52209). In words: 6PGD enzyme inhibitors, primary screen, biochemical, human, recombinant enzyme, NADPH absorbance (AID 1159550;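 active means at least 20% inhibition of 6-phosphogluconate dehydrogenase activity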). To be noted: recombinant 6PGD, NADPH absorbance 341 nm; at 10 µM; stronger effect = higher value.
Chain of 6-phosphogluconate dehydrogenase, decarboxylating (Homo sapiens) (P52209 whole entry, looked up): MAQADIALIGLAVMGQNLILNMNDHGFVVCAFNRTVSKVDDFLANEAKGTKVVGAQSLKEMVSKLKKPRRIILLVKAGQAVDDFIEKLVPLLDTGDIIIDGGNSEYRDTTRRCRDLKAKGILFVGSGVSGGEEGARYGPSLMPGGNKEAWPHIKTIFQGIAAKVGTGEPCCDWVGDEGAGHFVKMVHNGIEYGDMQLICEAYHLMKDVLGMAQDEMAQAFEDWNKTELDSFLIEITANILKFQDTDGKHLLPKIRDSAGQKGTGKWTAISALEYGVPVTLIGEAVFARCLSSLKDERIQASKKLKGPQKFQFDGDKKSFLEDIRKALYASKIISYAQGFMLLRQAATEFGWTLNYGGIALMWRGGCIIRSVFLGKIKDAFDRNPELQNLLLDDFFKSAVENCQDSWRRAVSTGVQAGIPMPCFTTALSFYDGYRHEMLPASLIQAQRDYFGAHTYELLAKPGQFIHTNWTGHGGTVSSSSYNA
Assay [10] in a line: differential killing of epithelial or mesenchymal cells, primary screen, imaging, PC-3E GFP, TEM4-18 mCherry, co-culture (AID 1345086;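 active means compounds killing one labelled cell type while sparing the other, by normalised counts and ratio limits, not self-fluorescent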;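 further: cells exposed to compound for 72 h before imaging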;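 on red/green cell ratio (normalised): normalised mesenchymal count divided by normalised epithelial count so high means epithelial killing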). To be noted: imaging cell counts, at 1 µM.
Assay [11] in a line: survival rescue of mitochondrial mutant cells in low glucose, primary screen, MELAS cybrids, Rieske KO mouse fibroblasts, CellTiter-Glo (AID 1508586;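 active means mean z-score across replicates of 1.96 or higher in either the MELAS or the Rieske mutant cell line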;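 further: z relative to plate mean and SD of compound and empty wells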).
Assay [12] has as its target NAD(+) hydrolase SARM1 (Homo sapiens) (UniProt Q6SZW1). In words: SARM1 TIR NADase inhibitors, cell lysate, NAD-Glo luminescence (AID 1508614;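 active means compound whose remaining NAD level is above about 45 nM, limit read from the data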). To be noted: SAM-TIR HEK293T lysate NADase, at 1 µM, stronger effect = higher value.
Assay [13] addresses Mitogen-activated protein kinase 7 (Homo sapiens) (UniProt Q13164). In words: ERK5 transactivation activators in reporter cells, primary screen, cell-based, HTS (AID 1508626;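 active means luciferase signal above three times the same-plate solvent-only control wells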;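 further: luciferase driven by Gal4-ERK5 fusion binding five Gal4 sites before minimal TATA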). The settings on record: HeLa Gal4-ERK5 transactivation, 18 h, at 5 µM, stronger effect = higher value.
Assay [14] in a line: ICB984 medulloblastoma cell growth inhibition, synergistic combos for chromothripsis tumors, cisplatin or BGB combos (AID 1671451; call rule not given here;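 further: cells exposed for 96 hours before readout; 0% = vehicle DMSO and 100% = killing by high DMSO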). To be noted: ICB984 medulloblastoma cells, drug combinations, stronger effect = higher value.

Chain of Mitogen-activated protein kinase 7 (Homo sapiens) (Q13164 whole entry, looked up, the tested form may be a part): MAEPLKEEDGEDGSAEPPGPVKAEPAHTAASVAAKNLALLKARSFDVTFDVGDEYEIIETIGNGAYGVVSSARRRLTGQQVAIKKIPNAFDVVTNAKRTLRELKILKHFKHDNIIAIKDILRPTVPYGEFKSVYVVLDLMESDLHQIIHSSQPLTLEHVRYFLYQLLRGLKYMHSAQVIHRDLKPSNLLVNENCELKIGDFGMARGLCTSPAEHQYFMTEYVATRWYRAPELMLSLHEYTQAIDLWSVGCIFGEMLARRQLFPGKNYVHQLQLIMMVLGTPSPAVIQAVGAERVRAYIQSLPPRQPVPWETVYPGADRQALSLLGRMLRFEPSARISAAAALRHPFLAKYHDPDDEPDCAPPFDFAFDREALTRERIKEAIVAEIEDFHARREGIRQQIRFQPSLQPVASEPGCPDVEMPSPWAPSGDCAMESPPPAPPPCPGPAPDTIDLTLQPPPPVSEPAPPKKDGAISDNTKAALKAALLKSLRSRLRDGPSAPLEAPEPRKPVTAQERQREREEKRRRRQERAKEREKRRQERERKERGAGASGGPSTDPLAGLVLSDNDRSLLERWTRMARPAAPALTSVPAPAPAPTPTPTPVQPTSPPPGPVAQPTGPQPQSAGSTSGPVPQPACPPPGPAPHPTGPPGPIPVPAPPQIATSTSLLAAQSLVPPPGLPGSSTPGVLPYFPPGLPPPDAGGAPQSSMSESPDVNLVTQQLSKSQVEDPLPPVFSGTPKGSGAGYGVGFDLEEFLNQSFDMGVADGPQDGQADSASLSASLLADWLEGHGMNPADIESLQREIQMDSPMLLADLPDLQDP
Chain of NAD(+) hydrolase SARM1 (Homo sapiens) (Q6SZW1 whole entry, looked up, the tested form may be a part): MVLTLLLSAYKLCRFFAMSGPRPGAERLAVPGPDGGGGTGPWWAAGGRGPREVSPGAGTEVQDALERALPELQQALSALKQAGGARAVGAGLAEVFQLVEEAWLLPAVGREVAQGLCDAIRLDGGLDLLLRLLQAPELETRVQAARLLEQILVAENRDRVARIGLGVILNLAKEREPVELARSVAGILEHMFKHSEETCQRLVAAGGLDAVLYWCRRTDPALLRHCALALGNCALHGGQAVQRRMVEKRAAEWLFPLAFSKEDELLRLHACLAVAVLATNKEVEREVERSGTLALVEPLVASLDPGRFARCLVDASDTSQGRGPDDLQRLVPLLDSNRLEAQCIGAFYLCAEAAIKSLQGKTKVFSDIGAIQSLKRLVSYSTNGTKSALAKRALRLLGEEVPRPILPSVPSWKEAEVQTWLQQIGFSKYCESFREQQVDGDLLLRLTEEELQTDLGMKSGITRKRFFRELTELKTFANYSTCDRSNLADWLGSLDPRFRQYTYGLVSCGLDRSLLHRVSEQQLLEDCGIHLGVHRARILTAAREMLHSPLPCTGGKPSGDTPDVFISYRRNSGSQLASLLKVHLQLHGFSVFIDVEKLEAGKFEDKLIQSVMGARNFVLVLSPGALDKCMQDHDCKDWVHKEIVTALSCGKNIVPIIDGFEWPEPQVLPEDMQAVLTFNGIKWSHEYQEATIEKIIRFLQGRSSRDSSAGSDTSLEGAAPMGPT

As for `CCOC(=O)N1CCC(Nc2ccc(Cl)cc2N)CC1`, the nuclear beta-catenin stimulation is 5.3% (inactive) in [1] (at 10 µM) and 4.4% in [1] (stimulation, at 2 µM). Further, in assay [2], the insulin secretion stimulation is 0.6% (inactive). Besides, the viability decrease in assay [3] is 0.9% (inactive). Also, the tube area decrease in assay [4] is 41.4% (active). Further, in [5], the GLP1 secretion stimulation was -4.9% (inactive). The inhibition of viability in assay [6] was 32.5% (inactive). Further, the values for the viability decrease (inhibition) in assay [7] and in assay [8] were 27.8% (inactive) and -12.2% (inactive), respectively.

For the molecule `CCN(CC)CCCC(C)Nc1c2ccc(Cl)cc2nc2ccc(OC)cc12` (centres undefined), the nuclear beta-catenin stimulation in [1] (at 10 µM) was 3.9% (inactive); in assay [1] (stimulation, at 2 µM), 1.8%. Further, the insulin secretion stimulation in assay [2] is 84.6% (active). Also, in [3], the viability decrease is 103% (active). The tube area decrease in assay [4] is 97.1% (active). Further, in [5], the GLP1 secretion stimulation was 7.1% (inactive). In assay [6], the inhibition of viability is 102% (active). The viability decrease (inhibition) in assay [7] was 122% (active); in [8], 97.7% (active). Moreover, the inhibition (usually the relative decrease from the control value, in per cent) in assay [9] is 1.31% (inactive); in [14] (BGB IC20 combo, at 0.005 µM) it was -4.02%; in assay [14] (BGB IC40 combo, at 0.005 µM) it was 16.5%; in assay [14] (BGB IC40 combo, at 0.05 µM) it was 90.3%; in [14] (at 0.5 µM) it was -2.08% (inactive); in assay [14] (cisplatin combo, at 0.05 µM), 90%. The inhibition in [14] (cisplatin combo, at 0.5 µM) was -4.11%; in [14] (cisplatin combo, at 5 µM), -21.6%; in [14] (measured here: 5 uM single agent, at 5 µM), 1.6%. In addition, in [10] (actives lie on both sides, counts scaled to control wells, 1 = unselective), the red/green cell ratio (normalised) was 1.37 (inactive). Besides, the figures for the normalised cell number in assay [10] (measured here: epithelial PC-3E GFP cell survival) and in assay [10] (measured here: mesenchymal TEM4-18 mCherry cell survival) were 0.76 and 1.04, respectively. For the same molecule, the z-score was 0.298 and 1.99 (active) and 1.02 in assay [11] (MELAS cybrid survival, CellTiter-Glo 48 h, stronger effect = higher value); 6.25 and 5.35 and 3.32 in assay [11] (Rieske KO mouse fibroblast survival, CellTiter-Glo 72 h). Also, in assay [12], the remaining NAD is 10 nM (inactive). Further, the luciferase signal in [13] was 1610 AU (active).

The values are drawn from PubChem BioAssay.
